Drawing on PubChem BioAssay (NCATS), this text covers Potency and activity change, negative = inhibition for 40 compounds.

Structures are written as SMILES. Inconclusive results are not listed. Where a call stands in place of a potency, no number is given. Activity calls are given as the source filed them. Calls follow the shape of the dose curve; as a rule, active = well fitted inhibition curve with a large enough effect; inconclusive = small, poorly fitted or top-dose-only effect; inactive = no such curve, though single readings can be large or run the other way.

In this assay the target is Retinaldehyde dehydrogenase 3 (Homo sapiens) (UniProt P47895). In words: qHTS for Inhibitors of the Aldehyde Dehydrogenase Family (ALDH1A3) Primary screen (AID 2061315). Particulars: ALDH inhibition qHTS; series mostly up to 56 µM.
For the compound `O=C(OCC1=CC(Cl)C(O)C(OC(=O)c2ccccc2)C1O)c1ccccc1` (stereo not given), the Potency entry was “inactive”.
As for `COC(=O)[C@H]1[C@H]2C[C@@H]3c4[nH]c5cc(OC)ccc5c4CCN3C[C@H]2C[C@@H](OC(=O)/C=C/c2cc(OC)c(OC)c(OC)c2)[C@@H]1OC`, the Potency result is “inactive”.
The same measure, in the same setting: as for `CC(=O)O[C@H]1[C@H](Oc2ccccc2COC(=O)C2(O)C=CCCC2=O)O[C@H](CO)[C@@H](O)[C@@H]1O` (stereo not given in full), the entry is “inactive”; as for `Cc1nc2ccc(Oc3ccc(F)cc3)cc2c(=O)n1C[C@H]1CCCN(C(C)C)C1`, “inactive”.
On to `CC1=CC(=O)CC(C)(C)[C@H]1/C=C/C(CO)O[C@@H]1O[C@H](CO)[C@@H](O)[C@H](O)[C@H]1O` (stereo not given in full), for which the Potency result was “inactive”.
The same measure, in the same setting: the same measure for `CCC(NC(=O)CC(NC(=O)C(CO)NC(=O)C(CC)NC(=O)c1ccc[nH]1)c1ccccc1)C(=O)O` (stereo not given): “inactive”; for `C[C@@H](c1ccccc1)N(C(N)=NC#N)c1cccc2ncccc12`: “inactive”; for `OC[C@H]1O[C@@H](OCCc2ccccc2)[C@H](O[C@@H]2OC[C@@H](O)[C@H](O)[C@H]2O)[C@@H](O)[C@@H]1O`: “inactive”.
Still for that read-out and setting: as for `C=C1C(=O)O[C@@H]2/C=C(\CO)CC/C=C(/C=O)C[C@H](O)[C@@H]12`, the entry is “inactive”.
With `C/C=C(\C)C(=O)OC1CC2C(CC=C3CC(OC4CC(OC)C(OC5CC(OC)C(OC6CC(OC)C(OC7CC(OC)C(OC8CC(OC)C(OC9OC(CO)C(O)C(O)C9O)C(C)O8)C(C)O7)C(C)O6)C(C)O5)C(C)O4)CCC32C)C2(O)CCC(C(C)=O)C12C` (stereo not given), the activity change, negative = inhibition is 17.2% [at 11.2 µM] (inactive).
As for `CC(=O)OC/C(=C/C(=O)O)CC[C@@H]1C(C=O)=CC[C@@H]2C(C)(C)CCC[C@@]12C`, the Potency result was “inactive”.
With `CC1(C)CCCC2(C)C1CC=C1C(=O)OC(O)C12O` (stereo not given), the Potency entry was “inactive”.
On to `CC1(C)CC[C@]2(C(=O)O[C@@H]3O[C@H](CO[C@@H]4O[C@H](CO)[C@@H](O)[C@H](O)[C@H]4O[C@@H]4O[C@H](CO)[C@H](O)[C@H](O)[C@H]4O)[C@@H](O)[C@H](O[C@@H]4O[C@H](CO)[C@@H](O)[C@H](O)[C@H]4O)[C@H]3O)CC[C@]3(C)C(=CCC4[C@@]5(C)CC[C@H](O[C@@H]6OC[C@@H](O)[C@H](O)[C@H]6O)[C@@](C)(C(=O)O)C5CC[C@]43C)[C@@H]2C1` (stereo not given in full), for which the activity change, negative = inhibition was 11.9% [at 11.2 µM] (inactive).
With `C=C1C[C@]23C[C@H]1CC[C@H]2[C@]1(C)CCC[C@@](C)(C(=O)O)[C@H]1[C@@H]3C(=O)O`, the Potency entry was “inactive”.
`CC(=O)OC1C(O)CC2(C)C(CCC(C)C23Cc2c(O)cc(CO)c(C=O)c2O3)C1(C)C` (stereo not given): the Potency entry is “inactive”.
The same measure, in the same setting: the same measure for `C=C(CCO)C(=O)OCC1OCC(OC(=O)C(=C)CCO[C@@H]2O[C@H](CO)[C@@H](O)[C@H](O)[C@H]2O)C(O)C1O` (stereo not given in full): “inactive”; for `C=C1C[C@H](O)[C@@H](O)[C@@]2(C)C1[C@@H](O)[C@H]1OC(=O)C3[C@@H](C)[C@@H](O)[C@H](O)C2[C@]31C` (stereo not given in full): “inactive”; for `Cn1cc(C2=C(c3coc4ccccc34)C(=O)NC2=O)c2cc(Br)ccc21`: “inactive”.
On the same count and under the same terms, as for `COCC1OC(n2cnc3c(=O)[nH]cnc32)C(O)C1O` (stereo not given), the entry is “inactive”; as for `CC1CCC2(C(=O)OC3OC(CO)C(O)C(O)C3O)CCC3(C)C(=CCC4C5(C)CCC(O)C(C)(CO)C5CCC43C)C2C1(C)O` (stereo not given), “inactive”; as for `C=C(C)C1=C[C@@]2(C)C(=CC1=O)CC[C@@H](O)[C@@H]2C`, “inactive”.
On the same count and under the same terms, the same measure for `C=C(C)C(=O)O[C@H]1C[C@@](C)(OC(C)=O)[C@@]2(O)CC[C@@](C)(O)[C@H](OC(C)=O)[C@@]23OC(=O)C(COC)=C13`: “inactive”; for `C/C=C(\C)C(=O)O[C@H]1C=CC(=O)O[C@H]1/C=C/[C@H](O)[C@@H](C)O`: “inactive”; for `CC1C2=CC(=O)OC2(O)CC2C1C(OC(=O)c1ccccc1)C(OC(=O)c1ccccc1)C1(O)C2(C)CCC(O)C1(C)C(=O)O` (stereo not given): “inactive”.
Regarding `COC1CC(=O)CCC(C)OC(=O)CC1O` (stereo not given), the Potency entry was “inactive”.
Same read-out and setting: as for `CCC(C)C1NC(=O)C2C(C)CCN2C(=O)C(CC(O)CO)OC(=O)CCNC(=O)C(C)N(C)C(=O)C(C(C)C)N(C)C1=O` (stereo not given), the entry is “inactive”.
Same read-out and setting: as for `C/C1=C\CCC2=C[C@@H](OC2=O)c2c(C)coc2C1`, the entry is “inactive”; as for `C=C1C[C@@]23CCC4[C@@](C)(CCC[C@@]4(C)C(=O)OC)C2CC[C@@H]1C3` (stereo not given in full), “inactive”; as for `COC1=CC(=O)C=C(C)C12Oc1c(Cl)c(OC)cc(OC)c1C2=O` (stereo not given), “inactive”.
As to `Cc1occc(=O)c1O[C@@H]1O[C@H](COC(=O)CC(C)(O)CC(=O)O)[C@@H](O)[C@H](O)[C@H]1O` (stereo not given in full), the Potency result was “inactive”.
On the same count and under the same terms, the same measure for `C=C1CC[C@@]2(OC1)O[C@H]1CC3[C@@H]4CC=C5C[C@@H](O)C[C@@H](O[C@@H]6OC[C@H](O)[C@H](O)[C@H]6O[C@@H]6O[C@@H](C)[C@H](O)[C@@H](O)[C@H]6O)[C@]5(C)C4CC[C@]3(C)[C@H]1[C@@H]2C` (stereo not given in full): “inactive”; for `COc1cc(O)c([C@@H](CC(=O)N2CC(C)CC(C)C2)c2ccc3c(c2)OCO3)c(OC)c1` (stereo not given in full): “inactive”; for `COc1ccc(S(=O)(=O)n2cnc3cc(C)c(C)cc32)cc1`: “inactive”.
The same measure, in the same setting: as for `CC(=O)N1CCN(Cc2ccc([C@H](C)Nc3nccc(N4C(=O)OC[C@@H]4C(C)C)n3)cc2)CC1`, the entry is “inactive”; as for `O=C(O)c1ccc(NC(=O)[C@H](CC2CCCC2)n2cnc(C(F)(F)F)c2)nc1`, “inactive”.
The same measure, in the same setting: the same measure for `Cc1cc(O)c(C(C)C)cc1O[C@@H]1O[C@H](CO)[C@@H](O)[C@H](O)[C@H]1O`: “inactive”; for `CC1(C)CC=C(c2cnc3ccccc3c2)c2cc(C(=O)Nc3ccc(C(=O)O)cc3)ccc21`: “inactive”; for `Cc1cc(N2CCCCC2)nc2ccccc12`: “inactive”.
With `OCC1=CC[C@@H]2C=CO[C@@H](O[C@@H]3O[C@H](CO)[C@@H](O)[C@H](O)[C@H]3O)[C@H]12`, the Potency entry was “inactive”.
Turning to `CC(=O)c1cc2c(cc1O)OC(C)(C)C=C2`, the Potency result was “inactive”.
